Source: ChEMBL document CHEMBL3433997, “St. Jude Leishmania screening dataset” (2016)

The compounds below were run against Glucose transporter (Leishmania mexicana) (UniProt O61059) (assay: ST_JUDE_LEISH: Cytotoxicity at 2uM final concentration against transgenic Leishmania Mexicana promastigotes LmGT2 that are glucose transport deficient and complemented with the L. Mexicana glucose transporter 2. Activity is measured by DNA content using SYBR green in vitro).
Format: functional
COCCOc1ccc(Nc2nccc(-c3c(-c4cccc(NC(=O)c5c(F)cccc5F)c4)nn4ccccc34)n2)cc1Cl showed an inhibition of 2.52%.
Compound O=C(Nc1ccc(OC(F)(F)F)cc1)NC1CCN(c2ccnc3ccccc23)CC1 has an inhibition of -1.28%.
Work on Cc1cc(C2CCN(CCCCNC(=O)c3ccc(NC(=O)c4ccc(Cl)cc4)cc3)CC2)c(C)cc1OCc1nccn1C yielded an inhibition of 0.69%.
c1ccc(CN2CCC(NCc3cccc(-c4cncc5ccccc45)c3)CC2)cc1 gave an inhibition of 8.64%.
For CC(C)C[C@H](NC(=O)c1ccc(F)cc1)C(=O)N[C@H](/C=N/NC(=O)c1ccccc1)CCc1ccccc1, the inhibition was 3.91%.
COc1ccc(-c2ccc(NC(=O)c3cccc(Cl)c3)cc2)cc1CN(C)CCO was tested, and the inhibition was -1.71%.
O=C1Nc2ccccc2/C1=N/NC(=S)N1CCOCC1 gave an inhibition of 0.09%.
CC(C)[C@H](NC(=O)c1ccc(O)c(-c2ccc(Cl)c(Cl)c2)c1)C(=O)NCCN1CCCC1 was tested, and the inhibition was 0.36%.
With Nc1nc(N)c2c(ccc3c2cnn3S(=O)(=O)N2CCCC2)n1 the inhibition was -2.01%.
CC(C)c1ccc(NC(=O)c2cccc(CN3CCCN(Cc4cccc(C#N)c4)CC3)c2)cc1 was tested, and the inhibition was 3.39%.
Work on COc1ccc(CCN(C)CCCCNC(=O)c2ccc(NC(=O)c3ccc(Cl)cc3)cc2)c(OC)c1 yielded an inhibition of 2.45%.
Work on CC(C)C[C@H](NC(=O)[C@H](Cc1ccccc1)NC(=O)CCN1C(=O)COc2ccc(C(=O)O)cc21)C(=O)NC(CC1CCCCC1)C(O)CC(=O)NCCCn1ccnc1 (stereo not given in full) yielded an inhibition of 9.78%.
Cc1nc2ccc3ccc(CNc4ccc(C(=O)CC(CCC(=O)O)C(=O)O)cc4)cc3c2c(=O)[nH]1 (stereo not given) gave an inhibition of -0.36%.
With CN1CCC(NCc2cccc(-c3cnc(NCc4ccccc4)nc3)c2)CC1 the inhibition was 1%.
In the case of Cc1cc(-c2nc3cncc(-c4cccc(CN5CCCC5Cc5cccnc5)c4)c3n2C)nn1C (stereo not given), the inhibition is reported as -0.34%.
Compound CCN(CC)CCN(Cc1ccc(-c2ccc(C(F)(F)F)cc2)nc1)C(=O)Cn1c(SCc2ccc(F)cc2)nc(=O)c2sccc21 has an inhibition of 1.84%.
In the case of COc1ccc(-c2cnc3ccc(NCc4ccc(S(N)(=O)=O)cc4)nn23)cc1, the inhibition is reported as 12.6%.
N#Cc1cccc(COC(=O)C2=C(COc3ccccc3Cl)NC(=O)NC2c2c[nH]c3cnccc23)c1 (stereo not given) showed an inhibition of 6.83%.
With Fc1ccc2c(NN=Cc3ccccc3)ccnc2c1 the inhibition was -1.55%.
Fc1ccc(C=NNc2nc3ccccc3[nH]2)cc1 was tested, and the inhibition was 12.1%.
In the case of Cc1[nH]c(C)c(-c2ccc(OCc3ccccc3C(F)(F)F)nc2)c(=O)c1Br, the inhibition is reported as 1.94%.
Compound COc1ccccc1C1CCN(C2CCC(NC(=O)/C=C/c3cccc(C(F)(F)F)c3)CC2)CC1 (stereo not given) has an inhibition of 5.04%.
For CS(=O)(=O)c1ccc2c(c1)CCN(CCC1CCC(NC(=O)C(=Cc3ccc(Cl)cc3Cl)c3ccc(-c4ccccc4)cc3)CC1)CC2 (stereo not given), the inhibition was 3.51%.
For O=C(NC1CCN(Cc2ccccc2)CC1)c1cc(C(=O)NC2CCN(Cc3ccccc3)CC2)cc(C(=O)NC2CCN(Cc3ccccc3)CC2)c1, the inhibition was 4.94%.
Work on CCc1c[nH]c2c(N(c3ccccc3)S(C)(=O)=O)cc(C(=O)N[C@@H](Cc3ccccc3)[C@H](O)CNC(C)(C)CCCC(C)C)cc12 yielded an inhibition of 0.18%.
Work on CCc1cn(CCc2ccccc2)c2ccc(C(=O)N[C@@H](Cc3ccccc3)[C@H](O)CNC(C)(C)CCCC(C)C)cc12 yielded an inhibition of -2.99%.
CCCCCC(=O)N1CCOC(CCN2CCc3c(c4ccccc4n3C)C2)(c2ccc(Cl)c(Cl)c2)C1 (stereo not given) gave an inhibition of 9.52%.
Work on Cc1nn(C)c(C)c1CN(Cc1nc(-c2cccc(Oc3ccccc3)c2)oc1C)C1CC1 yielded an inhibition of 5.34%.
With CC(C)C[C@@H](/C=N/N1CC(=O)NC1=O)NC(=O)[C@H](CC(C)C)NC(=O)c1ccc(OCCN2CCOCC2)cc1 the inhibition was 1.11%.
For Nc1nc(N)c2c(ccc3c2ccn3CCCCO)n1, the inhibition was 6.28%.
For Cc1ccccc1OCCCN1CCN(CC(c2ccc(F)cc2)N2CCN(C(C)C)CC2)CC1 (stereo not given), the inhibition was 14.9%.
For CCCc1ccc(S(=O)(=O)Nc2ccc3c(c2)CCC3)cc1, the inhibition was 3.52%.
Fc1ccccc1C=NN=c1cc[nH]c2ccc(C(F)(F)F)cc12 gave an inhibition of 2.13%.
In the case of COCCNCc1ccc(-c2cccc(CN(C(=O)NCCc3ccccc3)C3CCN(Cc4ccccc4)CC3)c2)cc1, the inhibition is reported as -1.5%.
With CCn1cc2c3c(cc(C(=O)N[C@@H](Cc4ccccc4)[C@H](O)CNCc4cccc(OC)c4)cc31)N(C)S(=O)(=O)CC2 the inhibition was 2.18%.
In the case of O=C(Nc1cccc(-c2cccc(-c3ccc(F)cc3)n2)c1)c1ccc([N+](=O)[O-])o1, the inhibition is reported as 1.35%.
In the case of Cn1nc(-c2ccc(NC(=O)Nc3cc(C(F)(F)F)ccc3F)cc2)c2cnc(NCCc3c[nH]cn3)nc21, the inhibition is reported as 2.46%.
Work on Cc1ccc2[nH]c(C)c(Br)c(=O)c2c1 yielded an inhibition of -3.38%.
Cc1noc(-c2ccccc2)c1NC(=O)NC1CCN(CCCCCNC(=O)/C=C/c2ccc(Cl)c(Cl)c2)CC1 showed an inhibition of 3.4%.
O=C(/C=C/c1ccc(Cl)c(Cl)c1)NC1CCC(CN2CCC(c3nc4ccccc4s3)CC2)CC1 (stereo not given) showed an inhibition of -1.65%.
